Only some compounds are listed: those with a hit (about 6.2% of all), similar ones and a draw of the others.
ATXN2 expr inh = ATXN2 expression inhibition. HEK-293 ATXN2-luciferase reporter, luminescence, 24 h. Potency, µM (series often up to 57 µM), without a hit: at the top dose activity change, negative = inhibition, usual class: inhibitors. actives 0.72% (n = 360,000). AID 1745845; note: % is set by controls: 0 for no effect and ±100 for the full control effect; nearly all actives have a fitted effect of over 55% in size
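ATXN2-luciferase reporter cells (luciferase flanked by upstream and downstream ATXN2 gene portions) were treated 24 h at 37 °C with compounds at up to 57 uM. SteadyGlo luminescence gave expression; GF-AFC fluorescence gave viability.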
HT1080NT lethal = kills 2HG-producing HT-1080-NT fibrosarcoma cells. HT-1080-NT fibrosarcoma viability, CellTiter-Glo ATP luminescence, 48 h. Potency, µM (highest dose often 46.1 µM), inactives show top-dose activity, negative = less viability, hits mostly cytotoxic. actives 1.6% (n = 360,000);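 note: NT is the 2HG producing partner of a matched IDH1 knockdown line; 0% = DMSO-treated cells and -100% = media-only wells without cells; nearly all actives have a fitted effect of over 55% in size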
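Compounds were tested in concentration-response format on HT-1080-NT cells for 48 hours at 37 degrees C. Cell viability came from CellTiter-Glo luminescence; curves were classified by r2, response magnitude and activity.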
KB-3-1 tox = kills parental KB-3-1 adenocarcinoma cells; KB-3-1 viability, CellTiter-Glo ATP luminescence, 72 h; Potency, µM (highest dose often 46.1 µM), most hits filed as cytotoxic; actives 1.4% (n = 400,000); note: % is set by controls: 0 for no effect and ±100 for the full control effect; nearly all actives have a fitted effect of over 60% in size
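Parental KB-3-1 adenocarcinoma cells in phenol-red-free DMEM with 10% FBS were pin-treated with compounds at several concentrations, incubated 72 h at 37 °C, and viability read by CellTiter-Glo luminescence; concentration-effect curves were fitted after normalization.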
KB-V1 cytotox = kills drug-selected multidrug resistant KB-V1 cells | KB-V1 MDR cells viability, CellTiter-Glo, 72 h | Potency, µM (titrated, usually from 46.1 µM), most hits filed as cytotoxic | actives 3.4% (n = 400,000) | AID 1347076; note: % is set by controls: 0 for no effect and ±100 for the full control effect; nearly all actives have a fitted effect of over 60% in size
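Luminescent ATP read-out (CellTiter-Glo, 10 min) measures survival of drug-selected KB-V1 MDR cells after 72 h, 37 degrees C compound exposure. Medium: phenol-red-free DMEM, 10% FBS. Values from fitted concentration-response curves.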
HT1080 IDH1KD tx = kills HT-1080 cells with IDH1 knockdown | AID 686971 | HT-1080 IDH1 knockdown viability, ATP luminescence, 48 h | actives 2% (n = 360,000) | Potency, µM (titrated, usually from 46.1 µM), for inactives: top-dose activity, negative = toxicity, most hits filed as cytotoxic;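 note: 0% = DMSO wells and -100% = cell-free medium wells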
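CellTiter-Glo luminescence after 48 h compound exposure at 37 degrees C of IDH1-knockdown HT-1080 cells in 5% FBS RPMI. %Activity scaled between DMSO wells and cell-free media wells, with curves fitted and assigned curve classes.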
ATXN viability = reduces viability in counter-screen for ATXN expression inhibitors. actives 0.49% (n = 400,000). Potency, µM (highest dose often 56.7 µM), usual class: cytotoxic. AID 651635. S2 cells (HEK-293 line with an ATXN2-luciferase reporter) viability, CellTiter-Fluor protease fluorescence, 24 h; note: nearly all actives have a fitted effect of over 40% in size
Numbers without * were called inactive; [ ] = remark or other dose. Calls come from the whole dose curve; as a rule, active = well fitted curve in the direction sought with a large enough effect; inconclusive = small, poorly fitted or top-dose-only effect, or another doubt; inactive = no such curve, though single readings can be large; an effect the other way counts as inactive or inconclusive. Potency is the fitted concentration of half-maximal effect.

For O=[N+]([O-])c1ccc(-c2nnc(-c3ccccc3)c(N3CCOCC3)n2)cc1 the results were ATXN2 expr inh -18.7%, HT1080NT lethal 2.8%, KB-3-1 tox inactive, KB-V1 cytotox 11.6µM*, HT1080 IDH1KD tx 3.4% and ATXN viability inactive.
Cc1cccc(CN2C(=O)c3ccccc3Sc3ccc(C(=O)N4CCCC4)cc32)c1 was read as ATXN2 expr inh inconclusive, KB-3-1 tox inconclusive, KB-V1 cytotox inactive and ATXN viability inconclusive.
Screening Cc1cc(Cl)ccc1NS(=O)(=O)c1ccc2c(c1)CCN2S(C)(=O)=O returned ATXN2 expr inh -15.2%, KB-3-1 tox inactive, KB-V1 cytotox inactive and ATXN viability inactive.
For CCCc1nc2ccc(N)cc2c(=O)n1Cc1ccccc1Cl the results were ATXN2 expr inh 15.8%, HT1080NT lethal -3.5%, KB-3-1 tox inactive, KB-V1 cytotox inactive, HT1080 IDH1KD tx -11.7% and ATXN viability inactive.
`COc1cccc(N2CCN(C(=O)c3[nH]c(C)c(C(C)=O)c3C)CC2)c1` gave ATXN2 expr inh -13.9%, HT1080NT lethal 7.08µM*, KB-3-1 tox 6.31µM*, KB-V1 cytotox 5.62µM*, HT1080 IDH1KD tx 5.62µM* and ATXN viability inactive.
Screening Cc1ccc(NC(=O)c2ccc([N+](=O)[O-])o2)cc1S(=O)(=O)N1CCOCC1 returned ATXN2 expr inh inconclusive, HT1080NT lethal inconclusive, KB-3-1 tox inconclusive, KB-V1 cytotox inconclusive, HT1080 IDH1KD tx 6.51µM* and ATXN viability inactive.
For CCOc1cc(C2Sc3ccccc3NC3=C2C(=O)c2ccccc23)ccc1O (configuration not stated) the results were ATXN2 expr inh inconclusive, KB-3-1 tox inactive, KB-V1 cytotox inactive and ATXN viability 31.6µM*.
CCOc1ccc2[nH]c3c(N4CCN(C(=O)c5ccco5)CC4)ncnc3c2c1 was read as ATXN2 expr inh inconclusive, HT1080NT lethal inconclusive, KB-3-1 tox inactive, KB-V1 cytotox inactive, HT1080 IDH1KD tx inconclusive and ATXN viability inactive.
For CCCC1NC(=O)c2cc3ccccc3cc2-n2c1nc1cc(F)ccc1c2=O (configuration not stated) the results were ATXN2 expr inh -38.1%, HT1080NT lethal -21.4%, KB-3-1 tox inactive, KB-V1 cytotox inactive, HT1080 IDH1KD tx inconclusive and ATXN viability inconclusive.
For CCN1c2ccccc2-c2nc(SCC(=O)Nc3cc(OC)cc(OC)c3)ncc2S1(=O)=O the results were ATXN2 expr inh 2.5%, KB-3-1 tox inactive, KB-V1 cytotox inactive and ATXN viability inactive.
For Oc1cccc(/C=N/NC(=S)Nc2cccnc2)c1O the results were ATXN2 expr inh inconclusive, HT1080NT lethal inconclusive, KB-3-1 tox 10.3µM*, KB-V1 cytotox inactive, HT1080 IDH1KD tx inconclusive and ATXN viability inactive.
`CC1CCN(C(=O)CSc2nc3ccccc3s2)CC1` gave ATXN2 expr inh 40.5%, HT1080NT lethal 9.3%, KB-3-1 tox inactive, KB-V1 cytotox 14.6µM*, HT1080 IDH1KD tx 6.9% and ATXN viability inactive.
COC1=C(C(=O)O)N2C(=O)[C@@H](NC(=O)[C@H](N)C3=CCC=CC3)[C@H]2SC1 was read as ATXN viability inactive.
`CN(Cc1ccc(Cl)c(Cl)c1)C(=O)c1cccc(S(=O)(=O)N2CCN(Cc3ccccc3)CC2)c1` gave ATXN2 expr inh -31.2%, HT1080NT lethal -20.2%, KB-3-1 tox 9.2µM*, KB-V1 cytotox inactive, HT1080 IDH1KD tx -18.2% and ATXN viability inactive.
For COc1ccc(/C(C)=C/C(=O)O)c(OC)c1 the results were ATXN2 expr inh 11.2% and ATXN viability inactive.
For CC(C)C(=O)Nc1cccc(C2CN3CCSC3=N2)c1 (configuration not stated) the results were ATXN2 expr inh 3.0% and ATXN viability inactive.
`COc1ccc(/C=N/NC(=O)CCCOc2ccc(Cl)cc2Cl)cc1[N+](=O)[O-]` gave ATXN2 expr inh -23.6%, HT1080NT lethal -0.4%, KB-3-1 tox inconclusive, KB-V1 cytotox 20.6µM*, HT1080 IDH1KD tx 11.8% and ATXN viability inconclusive.
For Cc1[nH]c2ccccc2c1C(c1ccccn1)N1CCC(C)CC1 (configuration not stated) the results were ATXN2 expr inh 25.5%, HT1080NT lethal 2.9%, KB-3-1 tox 18.4µM*, KB-V1 cytotox inconclusive, HT1080 IDH1KD tx 7.5% and ATXN viability inactive.
O=C(Nc1nc2ccccc2[nH]1)C1CCN(C(=O)c2ccc(F)cc2)CC1 was read as ATXN2 expr inh -5.0%, HT1080NT lethal 0.9%, KB-3-1 tox inactive, KB-V1 cytotox inactive, HT1080 IDH1KD tx -4.7% and ATXN viability inactive.
Cc1ccc(NC(=O)c2ncn(CCCN[C@H](C)c3cccc4ccccc34)n2)cc1C was read as ATXN2 expr inh inconclusive, HT1080NT lethal inconclusive, KB-3-1 tox inactive, KB-V1 cytotox inactive, HT1080 IDH1KD tx inconclusive and ATXN viability 22.4µM*.
For CCSC1=NC2(CCN(C(=O)NC3CCCCC3)CC2)N=C1c1ccc(Cl)cc1 the results were ATXN2 expr inh 10.1%, KB-3-1 tox inconclusive, KB-V1 cytotox inactive and ATXN viability inactive.
CCCN(CC(=O)Nc1ccc(C)cc1Br)CC(=O)Nc1ccc(F)c(F)c1F was read as ATXN2 expr inh -5.5%, HT1080NT lethal -2.7%, KB-3-1 tox inactive, KB-V1 cytotox 8.2µM*, HT1080 IDH1KD tx -14.8% and ATXN viability inconclusive.
CN(Cc1nc(-c2ccc(Cl)cc2)no1)S(=O)(=O)c1ccccc1 was read as ATXN2 expr inh 15.7%, KB-3-1 tox inactive, KB-V1 cytotox inactive and ATXN viability inactive.
For Cc1cn([C@H]2C[C@H](O)[C@@H](CCC(=O)NCCCc3ccccc3)O2)c(=O)[nH]c1=O the results were ATXN2 expr inh 12.6%, HT1080NT lethal 23.2%, KB-3-1 tox inactive, KB-V1 cytotox inactive, HT1080 IDH1KD tx 20.5% and ATXN viability inactive.
For CCOC(=O)c1c(NC(=O)CC2SC(=NC)N(C)C2=O)sc(C)c1C (configuration not stated) the results were ATXN2 expr inh -3.5%, HT1080NT lethal -2.5%, KB-3-1 tox inactive, KB-V1 cytotox 10.3µM*, HT1080 IDH1KD tx 2.5% and ATXN viability inactive.

Source: PubChem BioAssay (National Center for Advancing Translational Sciences (NCATS))
